SMILES strings stand for the structures. Inconclusive results are not listed. Entries that show only a call come without a potency. Calls of active or inactive are those of the source. The call rests on the fitted dose curve; in most records, active means well fitted cell-killing curve with a large enough effect; inconclusive means small, poorly fitted or top-dose-only effect, or effect the other way; inactive means no such curve, though single readings can be large or run the other way.
Potency means the concentration at half of the fitted maximal effect.

The assay in a line: qHTS assay to identify small molecule inhibitors of chordoma cells - UCH-1 (AID 1259355). Further: nearly all actives have a fitted effect of over 55% in size. As to conditions: UCH-1 chordoma viability, CellTiter-Glo, 48 h, combination; series mostly up to 46.1 µM. Put shortly: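 Cells (800/well) were seeded and left overnight at 37 C, 5% CO2, then treated with drugs at 15 concentrations plus a combination mix of auranofin, camptothecin, doxorubicin, rubitecan and topotecan. Viability after 48hr was read by CellTiter-Glo luminescence.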
With `O=C(NC(=O)c1c(F)cccc1F)Nc1ccc(Cl)c(Oc2ncc(C(F)(F)F)cc2Cl)c1`, the Potency result was “inactive”.

For `CCCCCCCCOC(=O)c1ccccc1C(=O)OCCCCCCCC`, the Potency result was “inactive”.

For the compound `CC(=O)OC1CN2CCC1CC2` (stereo not given), the Potency entry was “inactive”.

As for `S=C=S`, the Potency result was “inactive”.

For the compound `CNc1ccc(C(=O)CC(O)CCC(C)C2OC(=O)CC(O)CC(=O)CC(O)CC(O)CC(O)CC(O)CC3(O)CC(O)C(C(=O)OC)C(CC(O[C@@H]4O[C@H](C)[C@@H](O)[C@H](N)[C@@H]4O)/C=C/C=C/C=C/C=C/C=C/C=C/C=C/C2C)O3)cc1` (stereo not given in full), the Potency entry is “inactive”.

Consider `Cc1cc(C)cc(C(=O)OC2C[C@H]3CC[C@@H](C2)N3C)c1` (stereo not given in full), for which the Potency result was “inactive”.

Consider `C[C@]12CC[C@H]3[C@@H](CCC4=C(Cl)C(=O)CC[C@@]43C)[C@@H]1CC[C@@H]2O`, for which the Potency entry is “inactive”.

Regarding `Oc1cc(Cl)c(Cl)cc1Cl`, the Potency entry is “inactive”.

Turning to `NCC[C@H](O)C(=O)N[C@@H]1C[C@H](N)[C@@H](O[C@H]2O[C@H](CN)[C@@H](O)[C@H](O)[C@H]2N)[C@H](O[C@@H]2O[C@H](CO)[C@@H](O)[C@H]2O)[C@H]1O`, the Potency result was “inactive”.

Regarding `COC(COC(N)=O)C1=C(N2CC2)C(=O)C(C)=C(N2CC2)C1=O` (stereo not given), the Potency is 2240 nM (active).

For the compound `COc1ccc2c3c1O[C@H]1C(=O)CC[C@H]4[C@@H](C2)N(C)CC[C@]314`, the Potency result is “inactive”.

With `CC(C)(O)[C@@H]1[C@H]2OC(=O)[C@@H]1[C@]1(O)C[C@H]3O[C@]34C(=O)O[C@H]2[C@]14C`, the Potency entry was “inactive”.

Take `CCC/C=C/C=C/C(=O)O[C@H]1/C(=C/C(=O)OC)C[C@H]2C[C@H]([C@@H](C)O)OC(=O)C[C@H](O)C[C@@H]3C[C@H](OC(C)=O)C(C)(C)[C@](O)(C[C@@H]4C/C(=C/C(=O)OC)C[C@H](/C=C/C(C)(C)[C@]1(O)O2)O4)O3`: the Potency result was “inactive”.

As for `CC(=O)O[C@H]1C[C@H](O[C@H]2[C@@H](O)C[C@H](O[C@H]3[C@@H](O)C[C@H](O[C@H]4CC[C@@]5(C)[C@H](CC[C@@H]6[C@@H]5C[C@@H](O)[C@]5(C)[C@@H](C7=CC(=O)OC7)CC[C@]65O)C4)O[C@@H]3C)O[C@@H]2C)O[C@H](C)[C@H]1O[C@@H]1O[C@H](CO)[C@@H](O)[C@H](O)[C@H]1O`, the Potency was 251 nM (active).

Consider `CCC1C(C)=NN=C(c2ccc(OC)c(OC)c2)c2cc(OC)c(OC)cc21` (stereo not given), for which the Potency entry was “inactive”.

With `O=c1[nH]c(=O)n(Cl)c(=O)n1Cl`, the Potency result is “inactive”.

`CC1CCC(C(C)C)C(OC(=O)c2ccccc2N)C1` (stereo not given): the Potency entry is “inactive”.

Turning to `CN1CCCC(=C(c2cccs2)c2cccs2)C1`, the Potency entry is “inactive”.

For `C[C@]12CC[C@H](O)C[C@H]1CC[C@@H]1[C@@H]2CC[C@]2(C)[C@@H](c3ccc(=O)oc3)C[C@H]3O[C@]132`, the Potency is 6310 nM [with auranofin plus four topoisomerase inhibitors] (active).

In the case of `O=Cc1ccco1`, the Potency entry is “inactive”.

In the case of `CC(C)CCC(=O)O[C@H]1CC[C@H]2[C@@H]3CCC4=CC(=O)CC[C@]4(C)[C@H]3CC[C@]12C`, the Potency entry was “inactive”.

On to `C[C@H]1CCC[C@H](O)CCCCCc2cc(O)cc(O)c2C(=O)O1`, for which the Potency entry is “inactive”.

With `O=C(CCl)c1ccc(Oc2ccc(C(=O)CCl)cc2)cc1`, the Potency entry is “inactive”.

Regarding `CCOC(=O)/C=C(C)/C=C/C[C@@H](C)CCCC(C)C`, the Potency entry is “inactive”.

In the case of `C[C@]12CCC(=O)C=C1C=C[C@@H]1[C@@H]2CC[C@@]2(C)[C@H]1CC[C@@]2(O)CCC(=O)O`, the Potency result was “inactive”.

On to `C[C@]12CC[C@H](OS(=O)(=O)O)CC1=CC[C@@H]1[C@@H]2CC[C@]2(C)C(=O)CC[C@@H]12`, for which the Potency entry is “inactive”.

For `O=C(NCNC(=O)NC1C(=O)NC(=O)N1CO)NC1C(=O)NC(=O)N1CO` (stereo not given), the Potency result is “inactive”.

For `CC(=O)O[C@H]1C[C@H](O[C@H]2[C@@H](O)C[C@H](O[C@H]3[C@@H](O)C[C@H](OC4CC[C@@]5(C)[C@H](CC[C@@H]6[C@@H]5CC[C@]5(C)[C@@H](C7=CC(=O)OC7)CC[C@]65O)C4)O[C@@H]3C)O[C@@H]2C)O[C@H](C)[C@H]1O[C@@H]1O[C@H](CO)[C@@H](O)[C@H](O)[C@H]1O` (stereo not given in full), the Potency was 447 nM (active).

Regarding `ClC=C(Cl)Cl`, the Potency result was “inactive”.

On to `ClC1C(Cl)C(Cl)C(Cl)C(Cl)C1Cl` (stereo not given), for which the Potency entry is “inactive”.

Turning to `CCC1(c2ccccc2)C(=O)NC(=O)N(C(=O)c2ccccc2)C1=O` (stereo not given), the Potency entry is “inactive”.

With `CCON=O`, the Potency entry is “inactive”.

In the case of `CCC1(C)CC(=O)NC(=O)C1`, the Potency result is “inactive”.

Regarding `F/C(COc1ccc2c(c1)[nH]c1ccccc12)=C1/CN2CCC1CC2`, the Potency entry was “inactive”.

For the compound `C[N+]1(C)[C@@H]2CC[C@H]1CC(OC(=O)c1c[nH]c3ccccc13)C2` (stereo not given in full), the Potency entry is “inactive”.

(Values after PubChem BioAssay (NCATS).)
